# Reference: the supplement of paper PMC10849652
# About 7,900 targets were measured; listed, in parts, are those with a hit and a random draw of the rest. About 0.6% of all pairs of compound and target were hits. Unmarked numbers belong to inactive results.
# Key:
# Assay in all cases: log2 fold change, soluble protein after heating vs DMSO (PISA); higher = thermal stabilisation; K562 cells, 10 uM, 30 min; active = over 0.2 and 3.5 SD of the protein, either way, in both replicates (recomputed)
# [1] = compound: CC[C@@H]1C(=O)N(C)c2cnc(Nc3ccc(C(=O)NC4CCN(C)CC4)cc3OC)nc2N1C1CCCC1
# Procedure, shortened: (§1)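 K562 cells at 2×10^6 cells/mL were treated for 30 min with 10 μM compound, and aliquots were heated for 3 min over 48°C-58°C before pooling. Extraction used PBS with 0.5% NP-40 at 4°C, and soluble protein was the supernatant after 21,000xg for 90 min, measured by TMTpro 16plex LC-MS/MS with channel sums equalised. Thermal stability values, relative to control samples and from duplicates, are log2 fold changes.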
# volasertib = compound: CC[C@@H]1C(=O)N(C)c2cnc(Nc3ccc(C(=O)N[C@H]4CC[C@H](N5CCN(CC6CC6)CC5)CC4)cc3OC)nc2N1C(C)C [volasertib]
# Procedure, shortened: as §1
# [2] = compound: CC[C@H](C)N1C=C(C2=C(C=C(C=C21)C3=CN=C(C=C3)N4CCNCC4)C(=O)NCC5=C(C=C(NC5=O)C)C)C
# Procedure, shortened: as §1
# epoxomicin = compound: CC[C@H](C)[C@@H](C(=O)N[C@@H]([C@@H](C)O)C(=O)N[C@@H](CC(C)C)C(=O)[C@]1(CO1)C)NC(=O)[C@H]([C@@H](C)CC)N(C)C(=O)C [epoxomicin]
# Procedure, shortened: as §1
# [3] = compound: CCn1c(C(=O)N(C2CC2)C2CC2)cc2c3c(ncn3C)c(Nc3cc(C)n(C)n3)nc21
# Procedure, shortened: as §1
# [4] = compound: CCn1cc(-c2ccnc3[nH]c(-c4cccc(CN(C)C)c4)cc23)c(-c2ccc(NC(=O)N(C)C)cc2)n1
# Procedure, shortened: as §1
# [5] = compound: CN(C)CC(=O)Nc1ccc2[nH]c(=O)c3ccccc3c2c1
# Procedure, shortened: as §1
# rosiglitazone = compound: CN(CCOC1=CC=C(C=C1)C[C@H]2C(=O)NC(=O)S2)C3=CC=CC=N3 (racemic) [rosiglitazone]
# Procedure, shortened: as §1
# [6] = compound: CN1C2=C(C3=C1C(=O)N(N=C3)CC4=CC(=CC=C4)N)SC(=C2)S(=O)C
# Procedure, shortened: as §1
# [7] = compound: CN1CCC(CNc2ccc3ncc(-c4cccc(OC(F)(F)F)c4)n3n2)CC1
# Procedure, shortened: as §1
# saracatinib = compound: CN1CCN(CCOc2cc(OC3CCOCC3)c3c(Nc4c(Cl)ccc5c4OCO5)ncnc3c2)CC1 [saracatinib]
# Procedure, shortened: as §1
# sotrastaurin = compound: CN1CCN(c2nc(C3=C(c4c[nH]c5ccccc45)C(=O)NC3=O)c3ccccc3n2)CC1 [sotrastaurin]
# Procedure, shortened: as §1
# alvocidib = compound: CN1CC[C@H](c2c(O)cc(O)c3c(=O)cc(-c4ccccc4Cl)oc23)[C@H](O)C1 [alvocidib]
# Procedure, shortened: as §1
# Tubastatin A = compound: CN1CCc2c(c3ccccc3n2Cc2ccc(C(=O)NO)cc2)C1 [Tubastatin A]
# Procedure, shortened: as §1
# [8] = compound: CNC(=O)C1=CC=CC=C1NC2=NC(=NC=C2Cl)NC3=C(C=C(C=C3)N4CCOCC4)OC
# Procedure, shortened: as §1
# defactinib = compound: CNC(=O)c1ccc(Nc2ncc(C(F)(F)F)c(NCc3nccnc3N(C)S(C)(=O)=O)n2)cc1 [defactinib]
# Procedure, shortened: as §1
# rucaparib = compound: CNCc1ccc(-c2[nH]c3cc(F)cc4c3c2CCNC4=O)cc1 [rucaparib]
# Procedure, shortened: as §1
# [9] = compound: CNc1nc(-c2ccc3c(N)n[nH]c3c2)cc(N2C[C@@H](C(=O)NC3CCCCC3)CC[C@H]2C)n1
# Procedure, shortened: as §1
# encorafenib = compound: COC(=O)N[C@@H](C)CNc1nccc(-c2cn(C(C)C)nc2-c2cc(Cl)cc(NS(C)(=O)=O)c2F)n1 [encorafenib]
# Procedure, shortened: as §1
# [10] = compound: COC(=O)[C@H](CCSC)NC(=O)C1=C(C=C(C=C1)NC[C@H](CS)N)C2=CC=CC=C2
# Procedure, shortened: as §1
# UniProt Q14689, sequence (Q14689 whole entry, looked up): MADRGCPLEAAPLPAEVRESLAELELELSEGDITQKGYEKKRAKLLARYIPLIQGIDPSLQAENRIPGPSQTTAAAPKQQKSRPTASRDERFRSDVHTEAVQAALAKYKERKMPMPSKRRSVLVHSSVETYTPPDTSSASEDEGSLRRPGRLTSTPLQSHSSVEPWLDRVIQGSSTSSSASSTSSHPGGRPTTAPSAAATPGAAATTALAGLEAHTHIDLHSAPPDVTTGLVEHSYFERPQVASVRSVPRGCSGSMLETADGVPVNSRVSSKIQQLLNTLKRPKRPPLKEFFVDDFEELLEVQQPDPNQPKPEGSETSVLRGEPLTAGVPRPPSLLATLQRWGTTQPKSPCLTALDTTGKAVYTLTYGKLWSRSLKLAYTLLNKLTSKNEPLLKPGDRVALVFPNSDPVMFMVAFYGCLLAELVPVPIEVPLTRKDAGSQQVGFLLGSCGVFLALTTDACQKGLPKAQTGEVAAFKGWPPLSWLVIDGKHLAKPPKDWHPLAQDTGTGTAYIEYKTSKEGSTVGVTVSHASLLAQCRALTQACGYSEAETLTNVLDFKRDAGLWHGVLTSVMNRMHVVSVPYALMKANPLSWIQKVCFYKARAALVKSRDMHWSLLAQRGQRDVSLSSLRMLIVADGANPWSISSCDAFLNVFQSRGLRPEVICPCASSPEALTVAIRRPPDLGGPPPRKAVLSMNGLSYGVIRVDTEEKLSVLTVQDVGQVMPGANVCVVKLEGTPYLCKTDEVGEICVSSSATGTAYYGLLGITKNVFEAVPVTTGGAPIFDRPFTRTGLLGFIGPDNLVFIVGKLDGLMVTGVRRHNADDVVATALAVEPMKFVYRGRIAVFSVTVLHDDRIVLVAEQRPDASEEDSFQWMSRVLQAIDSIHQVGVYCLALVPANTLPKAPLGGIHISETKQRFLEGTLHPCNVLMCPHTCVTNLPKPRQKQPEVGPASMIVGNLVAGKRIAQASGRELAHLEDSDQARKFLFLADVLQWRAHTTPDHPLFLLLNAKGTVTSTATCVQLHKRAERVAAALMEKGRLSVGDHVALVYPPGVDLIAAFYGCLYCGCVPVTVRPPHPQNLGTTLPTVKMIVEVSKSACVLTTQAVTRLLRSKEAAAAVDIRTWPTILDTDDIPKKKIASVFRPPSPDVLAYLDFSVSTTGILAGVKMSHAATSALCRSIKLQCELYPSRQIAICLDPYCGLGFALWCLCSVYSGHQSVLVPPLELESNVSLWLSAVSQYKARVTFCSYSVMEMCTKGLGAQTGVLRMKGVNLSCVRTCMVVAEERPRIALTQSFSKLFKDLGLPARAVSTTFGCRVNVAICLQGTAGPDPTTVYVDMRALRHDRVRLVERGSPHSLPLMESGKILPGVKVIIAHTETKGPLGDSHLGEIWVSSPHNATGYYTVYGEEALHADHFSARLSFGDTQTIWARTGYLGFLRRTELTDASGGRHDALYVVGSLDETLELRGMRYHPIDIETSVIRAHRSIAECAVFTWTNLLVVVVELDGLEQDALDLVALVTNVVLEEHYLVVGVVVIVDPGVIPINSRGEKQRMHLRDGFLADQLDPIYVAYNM
# UniProt Q96GE9, sequence (Q96GE9 whole entry, looked up): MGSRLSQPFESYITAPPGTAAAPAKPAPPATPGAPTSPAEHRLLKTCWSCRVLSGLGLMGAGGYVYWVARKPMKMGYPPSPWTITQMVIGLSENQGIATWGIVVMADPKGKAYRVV
# UniProt P34913, sequence (P34913 whole entry, looked up): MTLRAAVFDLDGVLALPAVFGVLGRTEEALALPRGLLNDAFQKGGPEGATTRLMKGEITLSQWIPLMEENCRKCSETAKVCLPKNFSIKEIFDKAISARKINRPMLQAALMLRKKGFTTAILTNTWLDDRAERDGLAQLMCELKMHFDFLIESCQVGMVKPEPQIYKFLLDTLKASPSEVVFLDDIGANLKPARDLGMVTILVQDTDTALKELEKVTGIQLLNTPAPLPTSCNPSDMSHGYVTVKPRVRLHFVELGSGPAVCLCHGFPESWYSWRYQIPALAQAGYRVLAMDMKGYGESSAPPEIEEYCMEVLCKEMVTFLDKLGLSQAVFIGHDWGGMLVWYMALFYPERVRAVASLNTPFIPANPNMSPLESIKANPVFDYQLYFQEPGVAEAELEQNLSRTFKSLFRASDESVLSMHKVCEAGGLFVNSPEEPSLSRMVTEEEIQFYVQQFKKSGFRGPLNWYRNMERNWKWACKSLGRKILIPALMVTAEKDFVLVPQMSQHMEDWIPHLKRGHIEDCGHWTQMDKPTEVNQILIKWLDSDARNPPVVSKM
# UniProt P53634, sequence (P53634 whole entry, looked up): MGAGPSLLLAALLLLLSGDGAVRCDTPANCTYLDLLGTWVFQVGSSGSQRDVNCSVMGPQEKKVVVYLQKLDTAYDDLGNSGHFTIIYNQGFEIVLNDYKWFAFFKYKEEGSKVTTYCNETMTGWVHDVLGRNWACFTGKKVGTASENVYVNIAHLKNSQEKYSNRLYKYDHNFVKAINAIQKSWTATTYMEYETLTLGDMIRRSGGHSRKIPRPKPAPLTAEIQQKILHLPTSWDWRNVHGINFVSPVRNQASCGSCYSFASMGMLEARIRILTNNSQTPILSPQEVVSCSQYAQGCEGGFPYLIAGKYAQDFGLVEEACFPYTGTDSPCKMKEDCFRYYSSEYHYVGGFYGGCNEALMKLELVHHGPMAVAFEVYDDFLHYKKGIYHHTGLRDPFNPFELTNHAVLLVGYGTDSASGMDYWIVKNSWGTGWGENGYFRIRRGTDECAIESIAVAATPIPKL
# UniProt Q96DF8, sequence (Q96DF8 whole entry, looked up): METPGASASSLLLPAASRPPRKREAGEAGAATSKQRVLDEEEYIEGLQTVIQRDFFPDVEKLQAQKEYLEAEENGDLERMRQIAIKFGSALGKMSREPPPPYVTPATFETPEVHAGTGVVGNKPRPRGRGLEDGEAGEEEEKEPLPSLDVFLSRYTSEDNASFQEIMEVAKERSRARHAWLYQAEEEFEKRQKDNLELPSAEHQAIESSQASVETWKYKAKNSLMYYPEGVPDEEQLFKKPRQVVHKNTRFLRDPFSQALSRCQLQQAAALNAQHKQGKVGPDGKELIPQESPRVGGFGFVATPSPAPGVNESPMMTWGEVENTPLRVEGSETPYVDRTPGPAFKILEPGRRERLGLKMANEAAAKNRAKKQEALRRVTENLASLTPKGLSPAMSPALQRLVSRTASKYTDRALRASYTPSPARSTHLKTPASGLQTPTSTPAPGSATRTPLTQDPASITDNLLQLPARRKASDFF
# UniProt Q96KC8, sequence (Q96KC8 whole entry, looked up): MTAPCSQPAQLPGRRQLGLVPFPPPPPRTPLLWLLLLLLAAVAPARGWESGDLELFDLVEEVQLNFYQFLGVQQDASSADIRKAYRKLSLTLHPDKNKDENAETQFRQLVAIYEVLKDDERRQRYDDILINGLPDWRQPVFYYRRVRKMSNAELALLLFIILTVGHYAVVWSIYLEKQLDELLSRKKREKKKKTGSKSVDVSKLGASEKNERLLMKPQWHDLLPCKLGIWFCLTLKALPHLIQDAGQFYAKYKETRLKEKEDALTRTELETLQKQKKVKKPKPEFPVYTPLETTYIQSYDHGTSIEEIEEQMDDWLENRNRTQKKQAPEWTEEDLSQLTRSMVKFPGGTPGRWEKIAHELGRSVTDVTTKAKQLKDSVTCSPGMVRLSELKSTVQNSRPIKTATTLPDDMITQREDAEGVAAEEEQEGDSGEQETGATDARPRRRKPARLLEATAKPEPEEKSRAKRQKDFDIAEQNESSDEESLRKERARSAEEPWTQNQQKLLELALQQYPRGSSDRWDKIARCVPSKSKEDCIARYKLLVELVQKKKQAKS
# UniProt P18074, sequence (P18074 whole entry, looked up): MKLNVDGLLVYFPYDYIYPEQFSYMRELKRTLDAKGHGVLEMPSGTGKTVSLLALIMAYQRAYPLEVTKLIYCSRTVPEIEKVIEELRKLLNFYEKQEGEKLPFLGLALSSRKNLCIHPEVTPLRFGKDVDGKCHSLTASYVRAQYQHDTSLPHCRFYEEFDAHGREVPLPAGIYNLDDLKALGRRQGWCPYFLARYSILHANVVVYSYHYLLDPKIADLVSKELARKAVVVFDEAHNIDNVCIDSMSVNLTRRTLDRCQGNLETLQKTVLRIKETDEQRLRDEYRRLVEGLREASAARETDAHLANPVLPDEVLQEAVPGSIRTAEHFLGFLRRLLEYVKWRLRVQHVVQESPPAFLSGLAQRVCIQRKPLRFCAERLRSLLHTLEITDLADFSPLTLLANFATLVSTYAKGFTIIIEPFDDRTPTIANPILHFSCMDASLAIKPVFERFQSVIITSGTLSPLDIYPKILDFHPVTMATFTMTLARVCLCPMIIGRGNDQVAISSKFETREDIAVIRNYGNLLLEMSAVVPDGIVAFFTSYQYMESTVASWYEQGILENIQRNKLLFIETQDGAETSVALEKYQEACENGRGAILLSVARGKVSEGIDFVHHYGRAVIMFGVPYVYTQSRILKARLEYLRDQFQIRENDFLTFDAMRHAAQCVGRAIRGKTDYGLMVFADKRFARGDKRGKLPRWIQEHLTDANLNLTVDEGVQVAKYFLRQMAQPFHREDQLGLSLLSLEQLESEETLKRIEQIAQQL
# UniProt Q9NRY5, sequence (Q9NRY5 whole entry, looked up): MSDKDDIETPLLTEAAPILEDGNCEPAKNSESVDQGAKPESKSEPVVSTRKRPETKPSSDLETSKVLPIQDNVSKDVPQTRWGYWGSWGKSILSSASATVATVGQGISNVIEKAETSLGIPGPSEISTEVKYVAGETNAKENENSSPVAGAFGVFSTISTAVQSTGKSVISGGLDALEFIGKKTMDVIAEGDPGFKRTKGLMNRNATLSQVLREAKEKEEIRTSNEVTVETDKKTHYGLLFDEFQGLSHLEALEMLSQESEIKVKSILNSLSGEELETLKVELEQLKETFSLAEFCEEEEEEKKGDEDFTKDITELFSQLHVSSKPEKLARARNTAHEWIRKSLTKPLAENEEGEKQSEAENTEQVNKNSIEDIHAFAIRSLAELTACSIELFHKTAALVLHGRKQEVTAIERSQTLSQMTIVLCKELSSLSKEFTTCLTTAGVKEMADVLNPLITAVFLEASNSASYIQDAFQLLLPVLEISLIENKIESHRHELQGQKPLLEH
Target,log2 fold change [1],log2 fold change (volasertib),log2 fold change [2],log2 fold change (epoxomicin),log2 fold change [3],log2 fold change [4],log2 fold change [5],log2 fold change (rosiglitazone),log2 fold change [6],log2 fold change [7],log2 fold change (saracatinib),log2 fold change (sotrastaurin),log2 fold change (alvocidib),log2 fold change (Tubastatin A),log2 fold change [8],log2 fold change (defactinib),log2 fold change (rucaparib),log2 fold change [9],log2 fold change (encorafenib),log2 fold change [10]
CTSC (UniProt P53634),-0.419 (active),-0.946 (active),-0.034,0.023,0.015,-0.032,0.146,-0.047,-0.015,-0.433 (active),0.03,0.046,0.074,-0.015,0.052,0.035,0.031,-0.005,-0.082,0.007
DIAPH1 (UniProt O60610),0.012,-0.211,0.09,-0.004,-0.061,0.055,0.053,0.047,0.168,-0.012,-0.104,-0.276,0.132,0.086,0.044,-0.039,0.219,0.125,0.215,-0.12
EPHX2 (UniProt P34913),0.098,0.117,-0.019,-0.012,-0.002,-0.032,-0.015,0.033,0.066,0.091,-0.009,0.172,-0.023,0.003,-0.022,-0.002,0.002,0.216,0.003,-0.011
DAG1 (UniProt Q14118),0.149,0.048,-0.008,0.023,-0.039,-0.044,0.012,-0.007,-0.075,0.243 (active),-0.033,0.1,-0.026,-0.021,-0.093,-0.032,-0.014,0.052,0.002,0.007
FAM114A2 (UniProt Q9NRY5),-0.094,-0.136,0.046,0.052,-0.001,-0.059,0.02,0.049,-0.013,-0.29 (active),0.005,-0.048,-0.078,-0.019,-0.001,-0.04,-0.022,-0.054,0.008,0.025
CTSB (UniProt P07858),-1.16 (active),-1.72 (active),-0.009,-0.011,0.017,-0.047,0.021,-0.007,-0.07,-0.936 (active),0.05,0.064,0,0.002,0.052,-0.014,-0.073,-0.009,0.013,-0.008
DYNC1I2 isoform 5 (UniProt Q13409),0.004,0.005,0.004,0.026,0.011,-0.003,0.002,-0.024,-0.041,-0.035,0.012,0.021,-0.033,0.003,0.012,0.001,-0.006,-0.005,-0.014,0.028
DMAC1 (UniProt Q96GE9),0.269,0.016,-0.038,-0.084,0.057,-0.041,0.001,-0.025,-0.007,0.015,-0.509 (active),0,-0.003,0.031,-0.077,-0.048,-0.124,0.005,-0.105,-0.019
ELOC (UniProt Q15369),-0.009,-0.016,0.042,0.028,0.006,-0.087,0.108,0.011,-0.033,-0.014,0.008,0.01,-0.074,0.035,0.025,-0.033,-0.021,0,-0.021,-0.014
CWC27 (UniProt Q6UX04),-0.103,-0.421 (active),0.086,0.094,-0.089,0.117,0.066,0.143,-0.011,-0.091,0.01,-0.093,0.011,0.012,0.022,-0.139,-0.001,-0.064,0.068,-0.04
DHRS7B (UniProt Q6IAN0),-0.079,-0.147,-0.043,-0.106,0.004,0.059,-0.002,0.021,-0.122,0.538 (active),-0.003,0.148,-0.18,-0.019,0.051,-0.067,0.029,0.071,-0.008,-0.016
ESS2 (UniProt Q96DF8),-0.025,-0.245 (active),-0.077,-0.012,0.026,0.036,-0.032,-0.008,0.024,-0.012,0.041,-0.025,0.113,-0.055,-0.038,0,-0.013,-0.142,-0.012,0.01
DNAJC1 (UniProt Q96KC8),-0.097,-0.185,0.024,0.037,0.008,0.014,0.002,0.014,-0.01,-0.144,-0.02,-0.028,-0.012,0.018,0.046,0.004,0.03,-0.011,0.003,0.005
DIP2A (UniProt Q14689),-0.065,0.026,-0.037,-0.017,0.037,-0.063,-0.041,-0.034,-0.045,0.057,0.082,0.054,-0.095,-0.094,0.034,-0.059,0.1,-0.009,0,0.077
ERCC2 (UniProt P18074),-0.015,-0.258,0.043,0.326 (active),0.003,-0.076,-0.019,0.007,0.013,-0.153,-0.016,-0.035,-0.062,0.051,-0.01,-0.094,-0.013,-0.027,0.177,-0.005
FAM83D (UniProt Q9H4H8),-0.097,-0.139,0,-0.082,-0.074,-0.115,0.085,0.081,0.006,0.042,-0.014,-0.055,-0.088,-0.002,-0.004,-0.074,0.078,0.03,0.071,-0.023
